Laboratory results as given in PubChem BioAssay (Tox21).
Results filed as inconclusive are left out. Unmarked numbers belong to inactive results. The call rests on the fitted dose curve; in most records, active means well fitted inhibition curve with a large enough effect in the signal ratio in the repeat runs (not every such curve was filed as active); inconclusive means weak or mixed curves, or effect the other way; inactive means no such curve, though single readings can be large or run the other way; the % refers to the signal ratio.

Target: Peroxisome proliferator-activated receptor delta (Homo sapiens) (UniProt Q03181)
Sequence (Q03181 whole entry, looked up): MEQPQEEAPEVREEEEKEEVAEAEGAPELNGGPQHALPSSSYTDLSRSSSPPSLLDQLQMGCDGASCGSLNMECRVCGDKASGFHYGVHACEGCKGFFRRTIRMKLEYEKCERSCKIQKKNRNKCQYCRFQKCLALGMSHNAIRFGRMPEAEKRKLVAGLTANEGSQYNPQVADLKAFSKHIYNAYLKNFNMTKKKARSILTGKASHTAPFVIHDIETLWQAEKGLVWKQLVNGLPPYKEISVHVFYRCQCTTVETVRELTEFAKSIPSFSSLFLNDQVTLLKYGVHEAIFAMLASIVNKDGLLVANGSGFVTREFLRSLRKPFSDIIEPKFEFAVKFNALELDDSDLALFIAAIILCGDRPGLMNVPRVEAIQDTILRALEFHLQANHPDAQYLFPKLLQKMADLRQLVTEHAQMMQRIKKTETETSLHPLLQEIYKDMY
Test: qHTS assay to identify small molecule antagonists of the peroxisome proliferator-activated receptor delta (PPARd) signaling pathway (AID 743215);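 further: cells stimulated with agonist L165041 at 300 nM final during compound exposure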
Conditions: HEK293H PPARd-UAS-bla, beta-lactamase FRET ratio, antagonist, 17 h; series mostly up to 62 µM; ratio activity, negative = inhibition: at the top concentration
Excerpt: U.S. Tox21 Program National Center for Advancing Translational Sciences [NCATS] NIH Chemical Genomics Center [NCGC] U.S. Environmental Protection Agency [EPA] National Institutes of Environmental Health Sciences [NIEHS] National Toxicology Program [NTP] U.S. Food and Drug Administration [FDA] Tox21 Assay Overview: The peroxisome proliferator-activated receptors (PPARs) are lipid-activated transcription factors of the nuclear receptor superfamily with three distinct subtypes namely PPAR alpha, PPAR delta (PPARd) and PPAR gamma. All these subtypes heterodimerizes with Retinoid X receptor (RXR) and have different physiological functions. […] To identify the compounds that inhibit PPAR-delta signaling, GeneBLAzer PPAR delta UAS-bla HEK293H cell line (Invitrogen, Carlsbad, CA, USA) containing a beta-lactamase reporter gene under the control of an Upstream Activator Sequence (UAS) was used to screen the Tox21 compound library.
Tox21 Assay Protocol Summary: PPARd-bla cells were dispensed at 3000 cells/5uL/well in 1536-well black wall/clear bottom plates using a Multidrop Combi (Thermo Fisher Scientific, Waltham, MA) dispenser. After the assay plates were incubated at 37 C and 5% CO2 for 5 h, 23 nL of compounds dissolved in DMSO, positive controls or DMSO only was transferred to the assay plate by a Pintool station (Kalypsys, San Diego, CA), followed by addition of 1ul L165041 (300 nM, final concentration in the wells). The assay plates were incubated at 37 C for 17 h, and then 1 uL of LiveBLAzerTM B/G FRET substrate was added using a Bioraptr Flying Reagent Dispenser (FRD) workstation (Beckman Coulter, Indianapolis, IN, USA). The assay plates were incubated at room temperature for 2 h and fluorescence intensity was measured by an Envision plate reader (PerkinElmer, Shelton, CT).
On the % scale 0 is the no-effect control and ±100 the full control effect.

First: CCC(=O)OCc1ccccc1
Second: CCN(Cc1ccccc1)c1ccccc1
The “ratio activity, negative = inhibition” value of the first is higher: 13% for the first, 2.71% for the second.

Compared with `Cc1ccc(C(=O)c2ccccc2)cc1`, `Cc1ccc(-c2ccccc2C#N)cc1` is higher in “ratio activity, negative = inhibition” value: 0.553% for the first, 4.38% for the second.

First: C=CCCCCCCCCC(=O)OCC
Second: CCCOC(=O)CC
The “ratio activity, negative = inhibition” value of the first is lower: -12.6% for the first, 7.58% for the second.

Going from `Cc1ccccc1N=C(N)N=C(N)N` to `CC(=O)c1ccccc1[N+](=O)[O-]`, the “ratio activity, negative = inhibition” value rises from -2.41% to 1.08%.

Compared with `O=C(O)c1cn(C2CC2)c2cc(N3CCNCC3)c(F)cc2c1=O`, `CCCc1nn(C)c2c(=O)[nH]c(-c3cc(S(=O)(=O)N4CCN(C)CC4)ccc3OCC)nc12` is lower in “ratio activity, negative = inhibition” value: 8.22% for the first, 3.19% for the second.

First: O=C(c1ccccc1)C1(O)CCCCC1
Second: CN1CCC(=C2c3ccccc3CCc3cccnc32)CC1
The “ratio activity, negative = inhibition” value of the first is higher: 23% for the first, -5.58% for the second.

Compared with `CC1=NN(c2cc(S(=O)(=O)O)ccc2Cl)C(=O)C1N=Nc1ccccc1` (stereo not given), `c1ccc(CCc2ccccc2)cc1` is higher in “ratio activity, negative = inhibition” value: -4.3% for the first, 9.62% for the second.

First: CC(=O)Oc1cccc(C)c1
Second: CCN(CC#N)c1cccc(C)c1
The “ratio activity, negative = inhibition” value of the first is lower: 3.75% for the first, 8.05% for the second.

Going from `CO/N=C(\C(=O)N[C@@H]1C(=O)N2C(C(=O)O)=C(CSc3nc(=O)c(O)nn3C)CS[C@H]12)c1csc(N)n1` to `CC(=O)O[C@@]12CO[C@@H]1C[C@H](O)[C@@]1(C)C(=O)[C@H](O)C3=C(C)[C@@H](OC(=O)[C@H](O)[C@@H](NC(=O)OC(C)(C)C)c4ccccc4)C[C@@](O)([C@@H](OC(=O)c4ccccc4)[C@H]21)C3(C)C`, the “ratio activity, negative = inhibition” value falls from 3.94% to -7.78%.

Going from `CC1=CCC(O)(C(C)C)CC1` (stereo not given) to `CC(C)CCCO`, the “ratio activity, negative = inhibition” value rises from -5.65% to 1.99%.

Compared with `C[N+](C)(CCOc1ccccc1)Cc1cccs1`, `COc1cc(C(=O)NCc2ccc(OCCN(C)C)cc2)cc(OC)c1OC` is higher in “ratio activity, negative = inhibition” value: -11% for the first, 4.02% for the second.

Going from `CC(C)(C)c1ccc(-c2ccc(C(C)(C)C)cc2)cc1` to `CCOc1ccc2nc(S(N)(=O)=O)sc2c1`, the “ratio activity, negative = inhibition” value rises from -4.99% to -2.57%.

`OCCc1ccccn1` and `CNCCO` are the same in “ratio activity, negative = inhibition” value: 13.2% for the first, 13.2% for the second.

Going from `[K+]` to `NC(=O)N[C@@H](CCC(=O)O)C(=O)O`, the “ratio activity, negative = inhibition” value falls from 1.12% to -5%.

Compared with `CC(=O)N1C[C@H](O)C[C@H]1C(=O)O`, `CC(=O)C1CCCCC1=O` (stereo not given) is higher in “ratio activity, negative = inhibition” value: -13.2% for the first, -9.71% for the second.

Going from `CC(N)C12CC3CC(CC(C3)C1)C2` (stereo not given) to `CCCCS(=O)(=O)N[C@@H](Cc1ccc(OCCCCC2CCNCC2)cc1)C(=O)O`, the “ratio activity, negative = inhibition” value falls from 4.44% to 0.159%.

Going from `CCCO[Si](OCCC)(OCCC)OCCC` to `CCOCC(C)O` (stereo not given), the “ratio activity, negative = inhibition” value falls from 0.283% to 0.117%.

For `CCOC(=O)COc1cc(-n2ncc(C(F)(F)F)c(C)c2=O)c(F)cc1Cl`, the “ratio activity, negative = inhibition” value was 8.67%.

For `CC(C)C[C@@H](N)C(=O)O`, the “ratio activity, negative = inhibition” value was -0.97% [at 28.9 µM].

First: CCCn1cc[n+](C)c1C
Second: CC12CCC(C(=O)C1=O)C2(C)C (stereo not given)
The “ratio activity, negative = inhibition” value of the first is lower: -12.8% [at 80.4 µM] for the first, -1.56% [at 80.4 µM] for the second.

`CC(C)CC(C)(N)C#N` (stereo not given) was tested, and the “ratio activity, negative = inhibition” value was 3.5% [at 80.4 µM].

Compound `Cc1cc(C)c(N=Nc2c(O)c(S(=O)(=O)O)cc3cc(S(=O)(=O)O)ccc23)cc1C` has a ratio activity, negative = inhibition of 0.853% [at 6.26 µM].
